Measured values as given in PubChem BioAssay (NCATS).
Values joined by “and” are separate entries in the source; they are usually repeats but may differ in a detail not shown here. Identical values can stand only once. Records with an inconclusive call do not appear. Active and inactive are the calls of the source. Calls come from the whole dose curve; as a rule, active = well fitted inhibition curve with a large enough effect; inconclusive = small, poorly fitted or top-dose-only effect; inactive = flat fitted curve, though single readings scatter.

Assays:
HACAT [1] = assay: qHTS assay to identify novel small-molecules to repurpose for Merkel cell carcinoma treatment (AID 1296009); settings: MCC and control cell lines, CellTiter-Glo viability, 72 h
How it was run: (§1)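 72 hr, 37 degree celsius; NPC 8-pt / MIPE 11-pt dose response; compound pinned in DMSO; CellTiter-Glo, 10 min RT, luminescence; normalized to no-cell and DMSO controls.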

HEK293T = assay: as above; settings: MCC and control cell lines, CellTiter-Glo viability, 72 h
How it was run: as §1

PAD = assay: qHTS profiling for inhibitors of Plasmodium falciparum proliferation (AID 504749); note: potency is the fitted concentration of half-maximal effect; settings: P. falciparum in erythrocytes, SYBR Green DNA, 72 h; series mostly up to 28.7 µM
How it was run: (§2)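 Infected RBCs, 0.3% parasitemia/2.5% Hct final; cpd 72 h, 37 C, 5% CO2; lysis buffer with saponin/triton/SYBR Green I, o/n RT dark; FI 485/535; norm. to artemisinin (0.29 uM) and DMSO.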

PC15 = assay: as above; settings: P. falciparum in erythrocytes, SYBR Green DNA, 72 h; series mostly up to 28.7 µM
How it was run: as §2

PC26 = assay: as above; settings: P. falciparum in erythrocytes, SYBR Green DNA, 72 h; series mostly up to 28.7 µM
How it was run: as §2

PC49 = assay: as above; settings: P. falciparum in erythrocytes, SYBR Green DNA, 72 h; series mostly up to 28.7 µM
How it was run: as §2

SC27B = assay: as above; settings: P. falciparum in erythrocytes, SYBR Green DNA, 72 h; series mostly up to 28.7 µM
How it was run: as §2

TAB109 = assay: as above; settings: P. falciparum in erythrocytes, SYBR Green DNA, 72 h; series mostly up to 28.7 µM
How it was run: as §2

TAB113 = assay: as above; settings: P. falciparum in erythrocytes, SYBR Green DNA, 72 h; series mostly up to 28.7 µM
How it was run: as §2

TAB165 = assay: as above; settings: P. falciparum in erythrocytes, SYBR Green DNA, 72 h; series mostly up to 28.7 µM
How it was run: as §2

W2 = assay: as above; settings: P. falciparum in erythrocytes, SYBR Green DNA, 72 h; series mostly up to 28.7 µM
How it was run: as §2

CRL-7250 [2] = assay: Cytotoxic Profiling of Annotated Libraries Using Quantitative High-Throughput Screening (AID 1296008); settings: Five cell lines viability, CellTiter-Glo ATP luminescence, 48-72 h; max response: stronger effect = lower value; for max response: % is set by controls: 0 for no effect and ±100 for the full control effect
How it was run: (§3)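 Cytotoxicity was measured as CellTiter-Glo ATP luminescence, read after 10 min at room temperature. Compound treatment of the cells lasted 48 or 72 hr at 37 degrees Celsius in a qHTS format.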

HEK293 = assay: as above; settings: Five cell lines viability, CellTiter-Glo ATP luminescence, 48-72 h; max response: stronger effect = lower value
How it was run: as §3

HaCat [3] = assay: as above; settings: Five cell lines viability, CellTiter-Glo ATP luminescence, 48-72 h; max response: stronger effect = lower value
How it was run: as §3

KB-3-1 = assay: as above; settings: Five cell lines viability, CellTiter-Glo ATP luminescence, 48-72 h; max response: stronger effect = lower value
How it was run: as §3

NIH3T3 = assay: as above; settings: Five cell lines viability, CellTiter-Glo ATP luminescence, 48-72 h; max response: stronger effect = lower value
How it was run: as §3

MCC-13 = assay: qHTS assay to identify novel small-molecules to repurpose for Merkel cell carcinoma treatment (AID 1296009); settings: MCC and control cell lines, CellTiter-Glo viability, 72 h; series mostly up to 46 µM
How it was run: as §1

MKL-1 = assay: as above; settings: MCC and control cell lines, CellTiter-Glo viability, 72 h; series mostly up to 46 µM
How it was run: as §1

MCC-26 = assay: as above; settings: MCC and control cell lines, CellTiter-Glo viability, 72 h; series mostly up to 46 µM
How it was run: as §1

CRL-7250 [4] = assay: as above; settings: MCC and control cell lines, CellTiter-Glo viability, 72 h; at 44.8 µM (top of the series) unless noted
How it was run: as §1

[5] = at 44.8 µM (top of the series) unless noted
Note: nearly all actives have a fitted effect of over 60% in size.

C=CCN1C[C@H](C)N([C@H](c2ccc(C(=O)N(CC)CC)cc2)c2cccc(OC)c2)C[C@H]1C
inactive: outcome (HACAT [1]; at 9.27 µM (top of the series)) | outcome (HACAT [1]; at 44.8 µM (top of the series))

CCOC(=O)CC(SP(=S)(OC)OC)C(=O)OCC (stereo not drawn)
inactive: outcome (HEK293T; at 44.8 µM (top of the series)) | outcome (HEK293T; at 92 µM (top of the series))

CN1C(=O)COc2c(C(=O)NC3CN4CCC3CC4)cc(Cl)cc21 (stereo not drawn)
inactive: Potency (PAD) | Potency (PC15) | Potency (PC26) | Potency (PC49) | Potency (SC27B) | Potency (TAB109) | Potency (TAB113) | Potency (TAB165) | Potency (W2) | max response (CRL-7250 [2]) -5.92% | max response (HEK293) -5.69% and -2.96% | max response (HaCat [3]) -0.711% and 2.67% | max response (KB-3-1) 2.45% | max response (NIH3T3) -0.6% and 1.75% | outcome (MCC-13) | Potency (MKL-1)

COc1ccc2c(c1OC)C(=O)O[C@H]2[C@@H]1c2cc3c(cc2CCN1C)OCO3
inactive: Potency (PC26) | max response (CRL-7250 [2]) 0.738% | max response (HEK293) -2.03% | max response (HaCat [3]) -4.43% | max response (KB-3-1) 3.84% | outcome (MCC-13) | Potency (MKL-1)

O=C(N/N=C/c1ccc([N+](=O)[O-])o1)c1cc([N+](=O)[O-])cc([N+](=O)[O-])c1O
inactive: Potency (PC15) | max response (CRL-7250 [2]) -3.2% | max response (HEK293) 1.49% | outcome (HaCat [3]) | max response (KB-3-1) 15.7% | max response (NIH3T3) 1.92% | outcome (HACAT [1]; [5]) | outcome (MCC-13) | Potency (MCC-26) | Potency (MKL-1)
active: Potency (PAD) 7.1 nM | Potency (SC27B) 141 nM | Potency (TAB109) 14.1 nM | Potency (TAB113) 282 nM

C#C[C@]1(O)CC[C@H]2[C@@H]3CCC4=CC(=O)CC[C@]4(C)[C@H]3CC[C@@]21C
inactive: max response (CRL-7250 [2]) -4.49% | max response (HEK293) 2.42% | max response (HaCat [3]) 2.04% | max response (KB-3-1) -5.39% and -1.95% | max response (NIH3T3) 4.32% | outcome (MCC-13) | Potency (MCC-26) | Potency (MKL-1)

CN1CCC(O)(c2ccc(F)cc2)C(C(=O)c2ccc(F)cc2)C1 (stereo not drawn)
inactive: Potency (PAD) | Potency (PC15) | Potency (PC26) | Potency (PC49) | Potency (SC27B) | Potency (TAB109) | Potency (TAB113) | Potency (TAB165) | max response (CRL-7250 [2]) -1.09% | max response (HEK293) 3.5% | outcome (HaCat [3]) | max response (KB-3-1) 8.12% | max response (NIH3T3) 2.95% | outcome (HACAT [1]; [5]) | outcome (MCC-13) | Potency (MKL-1)

NC1=NC(=O)C(c2ccccc2)O1 (stereo not drawn)
inactive: max response (CRL-7250 [2]) -3.81% | max response (HEK293) 2.82% | outcome (HaCat [3]) | max response (KB-3-1) 4.09% | max response (NIH3T3) 3.43% | outcome (HACAT [1]; [5]) | outcome (MCC-13) | Potency (MKL-1)

[N-]=[N+]=CC(=O)OC[C@H](N)C(=O)O
inactive: max response (CRL-7250 [2]) -7.47% | max response (HEK293) 4.4% | max response (HaCat [3]) -3.83% | max response (KB-3-1) -24.6% | max response (NIH3T3) -9.9% | outcome (MCC-13) | Potency (MKL-1)

COc1cc(CCN)cc(OC)c1OC
inactive: max response (CRL-7250 [2]) -14.6% | max response (HEK293) -9.62% | max response (HaCat [3]) -15.9% | max response (KB-3-1) 2.38% | max response (NIH3T3) -22.5% | outcome (MCC-13) | Potency (MCC-26) | Potency (MKL-1)

NC(=O)CS(=O)C(c1ccccc1)c1ccccc1 (stereo not drawn)
inactive: Potency (PAD) | Potency (PC15) | Potency (PC26) | Potency (PC49) | Potency (SC27B) | Potency (TAB109) | Potency (TAB113) | Potency (TAB165) | Potency (W2) | max response (CRL-7250 [2]) 1.08% | max response (HEK293) 2.52% | max response (HaCat [3]) -6.49% | max response (KB-3-1) 3.03% | max response (NIH3T3) -4.5% | outcome (MCC-13) | Potency (MCC-26) | Potency (MKL-1)

COP(=S)(OC)Oc1ccc(SC)c(C)c1
inactive: Potency (PAD) | Potency (PC15) | Potency (PC49) | Potency (SC27B) | Potency (TAB109) | Potency (TAB113) | Potency (TAB165) | Potency (W2) | max response (CRL-7250 [2]) -0.812% | max response (HEK293) -0.0428% | max response (HaCat [3]) -0.754% | max response (KB-3-1) -16.5% | max response (NIH3T3) -0.878% | outcome (MCC-13) | Potency (MCC-26) | Potency (MKL-1)

CC(=O)C1CCOC1=O (stereo not drawn)
inactive: outcome (CRL-7250 [2]) | outcome (HEK293) | outcome (HaCat [3]) | outcome (NIH3T3) | outcome (CRL-7250 [4]) | outcome (HACAT [1]; [5]) | outcome (HEK293T; [5]) | outcome (MCC-13) | Potency (MKL-1)

CCN[C@@H](C)Cc1cccc(C(F)(F)F)c1
inactive: max response (CRL-7250 [2]) -0.0811% | max response (HEK293) 3.69% | outcome (HaCat [3]) | max response (KB-3-1) -9.47% | max response (NIH3T3) 2.4% | outcome (HACAT [1]; [5]) | outcome (MCC-13) | Potency (MKL-1)

CC(=O)NC1CCSC1=O (stereo not drawn)
inactive: max response (CRL-7250 [2]) -4.93% | outcome (HEK293) | max response (HaCat [3]) -1.96% | max response (KB-3-1) -11.7% and -14.3% | max response (NIH3T3) 2.68% | outcome (HEK293T; [5]) | outcome (MCC-13) | Potency (MKL-1)

CCC1(CC)C(=O)C=CNC1=O
inactive: Potency (PAD) | Potency (PC15) | Potency (PC26) | Potency (PC49) | Potency (SC27B) | Potency (TAB109) | Potency (TAB113) | Potency (TAB165) | Potency (W2) | max response (CRL-7250 [2]) -2.85% | max response (HEK293) 4.85% | max response (HaCat [3]) -9.12% | max response (KB-3-1) -0.338% | max response (NIH3T3) 1.41% | outcome (MCC-13) | Potency (MCC-26) | Potency (MKL-1)
